Rows were chosen to be rich in hits. Some 3.5% of all compounds tested hit in one or more screens of this group.
FBW7 activator: FBW7 E3 ligase activators, primary screen, biochemical, AlphaScreen, human; F-box/WD repeat-containing protein 7 (Homo sapiens), Q969H0; AlphaScreen FBW7–phospho-cyclin E peptide binding, activator screen; normalized activity (activation), % at 26.1 µM; 0.13% of 650,000 active; AID 1259310, 2017; in the data active = normalized activity above about 1.9%;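 note: purified mutant Fbw7 with reduced substrate affinity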
GPR151 activ: activators of human GPR151, primary screen, cell-based, PathHunter beta-arrestin, luminescence; G-protein coupled receptor 151 (Homo sapiens), Q8TDV0; PathHunter beta-arrestin GPR151 cells; activation, % at 11.2 µM; 1% of 650,000 active; AID 1508602, 2020; in the data active = activation above about 4.9%;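 note: 0% = median of compound wells and 100% = cells with positive control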
TEAD-YAP block: TEAD-YAP interaction inhibition, primary screen, TEAD-YAP interaction inhibitor project, luminescence, HEK-TIYL cells; TEAD-Gal4/YAP UAS-luciferase luminescence; inhibition, % at 9.12 µM; 1.4% of 640,000 active; AID 1259422, 2018; in the data active = inhibition above about 32%;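 note: 0% = median of test compound wells and 100% = reference inhibitor wells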
MITF primary: MITF inhibitors, primary screen, biochemical, AlphaScreen, human. Microphthalmia-associated transcription factor (Homo sapiens), O75030. AlphaScreen MITF homodimerization, bead proximity signal. inhibition, % at 2.6 µM. 0.91% of 650,000 active. AID 1259374, 2018; in the data active = inhibition above about 50%;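 note: 0% = vehicle wells with protein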
Target sequence (O75030 whole entry, looked up): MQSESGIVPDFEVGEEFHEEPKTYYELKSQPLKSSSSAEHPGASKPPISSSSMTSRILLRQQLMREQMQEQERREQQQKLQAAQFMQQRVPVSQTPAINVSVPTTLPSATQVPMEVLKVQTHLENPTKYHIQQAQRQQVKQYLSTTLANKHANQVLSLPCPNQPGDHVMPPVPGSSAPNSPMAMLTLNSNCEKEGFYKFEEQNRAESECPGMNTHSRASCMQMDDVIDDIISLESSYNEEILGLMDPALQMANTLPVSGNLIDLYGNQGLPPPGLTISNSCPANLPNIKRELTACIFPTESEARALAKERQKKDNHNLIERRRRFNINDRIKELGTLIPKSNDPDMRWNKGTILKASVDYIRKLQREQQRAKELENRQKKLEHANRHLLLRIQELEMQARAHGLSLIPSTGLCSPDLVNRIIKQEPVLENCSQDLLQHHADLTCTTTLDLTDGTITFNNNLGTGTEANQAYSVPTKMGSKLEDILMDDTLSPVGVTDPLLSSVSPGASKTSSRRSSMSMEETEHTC
* hit, by the source's call.

SMILES	FBW7 activator	GPR151 activ	TEAD-YAP block	MITF primary
CCOC(=O)Cn1cc(C=O)c2ccccc21	1	0	-2	-1
CCc1ccc(Nc2nc(-c3ccccn3)cs2)cc1	0	-3	40*	14
Cc1ccc(S(=O)(=O)Nc2ccc3c(c2)C(=O)NC3=O)c(C)c1	0	0	4	15
CCOC(=O)c1ccc(NC(=O)Cc2ccccc2OC)cc1	0	4	-3	21
C[n+]1ccccc1/C=C\c1ccccc1O	0	0	3	3
COc1ccc(C2CC(=O)C3=C(C2)NC(C)=C(C(=O)OC2CCCCC2)C3c2ccc([N+](=O)[O-])cc2)cc1OC (stereo unspecified)	0	1	7	14
CCCN1C(=O)CC(C(=O)OC)C12CCN(Cc1cccc3c1OCO3)CC2 (stereo unspecified)	0	0	10	8
CCCCOc1ccc(C(=O)Nc2c(C(N)=O)oc3ccccc23)cc1	0	-2	4	8
O=C(N/N=C/c1c(O)ccc2ccccc12)c1ccc[n+](CCO)c1	-1	1	-5	90*
O=C(Nc1cccc2ccccc12)c1ccccc1I	0	2	4	-1
CCc1ccc2oc(-c3ccc(N)cc3O)nc2c1	0	-2	69*	0
CC(C)(C)c1ccc(C(=O)Nc2cccc(C(=O)O)c2)cc1	0	-7	84*	9
O=C(N/N=C/c1cc([N+](=O)[O-])ccc1O)c1ccccc1[N+](=O)[O-]	-1	0	7	69*
CC(C)N(CCNC(=O)c1cnc(Nc2ncccn2)s1)C(C)C	0	3	3	-3
O=C(NCCCN1CCOCC1)c1ccc2c(=O)n(CCc3ccccc3)c(=S)[nH]c2c1	0	0	-2	14
CCOc1ccc(NC(=O)CNC(=O)C2CCCCC2)cc1	0	2	-1	6
O=[N+]([O-])c1ccccc1Oc1ccccc1	0	0	1	9
COc1cccc2sc(NC(=O)c3cc(Cl)ccc3[N+](=O)[O-])nc12	0	1	2	0
CC(NS(=O)(=O)c1ccc(Cl)cc1)C(N)=O (stereo unspecified)	0	-2	3	5
COc1ccc(/C=C(/C#N)c2nc3c(s2)CC(C)CC3)cc1 (stereo unspecified)	0	1	-12	7
O=C(Nc1cccc(-c2nc3ccccc3[nH]2)c1)c1cc(=O)c2ccccc2o1	2	0	41*	-9
O=C(O)c1ccc2c(c1)C1C=CCC1C(c1ccc([N+](=O)[O-])cc1)N2 (stereo unspecified)	0	-2	15	84*
CCCOc1ccc(/C=N/Nc2nc(C)cc(=O)[nH]2)c(O)c1	-1	2	86*	34
COc1cc(C2C3=C(COC3=O)Nc3ccc4ccccc4c32)ccc1O (stereo unspecified)	0	3	56*	-28
O=C(Cc1ccccc1)N1CCC(C(=O)N2CCN(c3ccccc3)CC2)CC1	0	-2	4	0
SMILES	FBW7 activator	GPR151 activ	TEAD-YAP block	MITF primary
COc1cc(C(=O)Nc2cccc(C(=O)Nc3cccc4ccccc34)c2)cc(OC)c1OC	1	2	64*	-8
COc1ccccc1N1CCN(CCCNC(=O)Nc2ccc(Br)cc2)CC1	2.9*	-1	3	-12
CCNc1cc(C)nc(NCCNC(=O)Nc2cc(Cl)ccc2OC)n1	0	-1	33*	2
COc1ccc(C2C(C(=O)Nc3ccc(OC)cc3OC)c3ccccc3C(=O)N2Cc2ccc(F)cc2)cc1 (stereo unspecified)	0	0	2	3
O=C(c1cccnc1)N1CCN(Cc2ccccc2Br)CC1	0	1	-5	40
Cc1cc(NC(=O)CSc2nc3ccccc3c(=O)n2CCCN2CCC(C)CC2)n[nH]1	0	-1	85*	0
O=C(OCc1csc(Nc2ccccc2)n1)C1CC2C=CC1C2 (stereo unspecified)	0	-4	38*	-6
Cc1cc2cc3c(cc2c(C)n1)c1ccccc1n3C	0	-1	63*	-8
O=C(c1cnc(N2CCN(c3ncccn3)CC2)c2ccccc12)N1CCN(Cc2ccc3c(c2)OCO3)CC1	0	-1	61*	14
C=CCOc1ccc(/C=C2\SC(NC(C)=O)=NC2=O)cc1OCC	0	1	9	6
